Screening data deposited in PubChem by Broad Institute.
Only some compounds are listed: those with a hit (about 8.1% of all), similar ones and a draw of the others.
Shh pathway inh: blocks Sonic Hedgehog signaling | Shh-LIGHT2 Gli-luciferase reporter, 30 h | inhibition, % (concentration not given with the values) | hit rate 2.1% among 22,000 | AID 2313;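 active = mean inhibition across valid replicates above about 65%, limit read from the data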;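 note: pathway switched on by Shh-conditioned medium diluted 1 in 25 in low serum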
MITF inh: blocks MITF activity. AID 2240. TRPM1 promoter luciferase, luminescence, 24 h. hit rate 0.28% among 37,000. inhibition, % (test concentration not listed); in the data active = inhibition above about 85%;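 note: human melanocyte line stably carrying TRPM1 promoter luciferase reporter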
NOMO-1 viab: STK33 inhibitor candidate reducing NOMO-1 cell viability; NOMO-1 AML viability, CellTiter-Glo luminescence, 72 h; inhibition, % (concentration not given with the values); hit rate 7.5% among 37,000; in the data active = inhibition above about 80%
Numbers without * were called inactive; ? = inconclusive; nt = no result given.

SMILES	Shh pathway inh	MITF inh	NOMO-1 viab
C[C@@H]1CN([C@H](C)CO)C(=O)c2cc(NS(C)(=O)=O)ccc2O[C@H]1CN(C)Cc1ccc(C(=O)Nc2ccccc2N)cc1	nt	-8.7	21.2
CCOC(=O)c1ccc(NC(=O)CSc2nc3sc4c(c3c(=O)[nH]2)CCCC4)cc1	nt	2.7	-2.6
C[C@@H]1CN([C@H](C)CO)C(=O)c2cccc(NC(=O)Nc3ccc(C(F)(F)F)cc3)c2O[C@@H]1CN(C)Cc1ccc(C(=O)O)cc1	-19.6	1.7	0.6
CC(C)NC(=O)Nc1cccc2c1O[C@@H](CN(C)Cc1ccc(C(=O)Nc3ccccc3N)cc1)[C@@H](C)CN([C@H](C)CO)C2=O	nt	-5.1	70.8
Cc1ccc(S(=O)(=O)N2CCN(C(=O)CSc3nnc4sc5ccccc5n34)CC2)cc1	nt	27.0	22.6
CCc1ccccc1NC(=O)CSc1nnc(-c2cccc(C)c2)n1C	nt	0.5	-7.9
C[C@H](CO)N1C[C@H](C)[C@H](CN(C)C(=O)Nc2cccc3ccccc23)Oc2c(NC(=O)Nc3ccc(C(F)(F)F)cc3)cccc2C1=O	-8.2	35.0	76.7
Nc1nc(SCc2nnc(Nc3ccccc3)s2)nc2sc3c(c12)CCC3	nt	23.1	51.2
O=Cc1c2[nH]c3ccccc3c2cc2[nH]c3ccccc3c12	-33.9	-58.0	24.9
C=C1[C@]2(C)C[C@@H]3C(=C)[C@@]4(C=CC(=O)OC4(C)C)CC[C@@]3(C)[C@]13C(=O)O[C@H](C)[C@]3(O)C2=O	-8.3	4.2	24.6
C[C@H]1CN([C@@H](C)CO)C(=O)Cc2cc(NC(=O)Nc3ccccc3)ccc2O[C@@H]1CN(C)CC1CCCCC1	-25.4	-3.1	101.4*
Cc1ccc(S(=O)(=O)Nc2cccc3c2O[C@H](CN(C)C(=O)Nc2ccccc2)[C@@H](C)CN([C@@H](C)CO)C3=O)cc1	-18.3	1.5	12.9
COc1ccc(CN(C)C[C@H]2Oc3ccc(NC(=O)Nc4cccc5ccccc45)cc3C(=O)N([C@@H](C)CO)C[C@H]2C)cc1	15.7	-9.5	39.9
C[C@@H]1CN([C@H](C)CO)C(=O)c2cc(NC(=O)Nc3cccc4ccccc34)ccc2O[C@H]1CN(C)Cc1ccc(Oc2ccccc2)cc1	nt	1.0	108.6*
O=C(NCC(O)c1ccccc1)c1ccc(Cl)c(S(=O)(=O)N2CCOCC2)c1 (centres undefined)	nt	-6.8	24.4
C[C@@H]1CN([C@@H](C)CO)C(=O)c2cc(NC(=O)Nc3ccc(C(F)(F)F)cc3)ccc2O[C@@H]1CN(C)Cc1ccc(C(=O)O)cc1	-70.1	5.5	5.7
C[C@H]1CN([C@@H](C)CO)C(=O)c2cccc(NC(=O)c3ccc(-c4nccs4)cc3)c2O[C@H]1CN(C)Cc1ccc(Oc2ccccc2)cc1	18.6	-17.8	63.9
COCCC(=O)C1=CSC2=C(C(=O)CC(C)(C)C2)C1c1ccncc1 (centres undefined)	59.9	20.2	45.6
C[C@@H]1CN([C@H](C)CO)C(=O)c2cccc(NC(=O)C3CC3)c2O[C@H]1CN(C)Cc1ccc(C(F)(F)F)cc1	25.6	9.0	63.8
C=CCN1C(=O)C2(C(C#N)=C(N)Oc3c2c(=O)oc2ccccc32)c2ccccc21 (centres undefined)	-32.2	-5.4	-11.6
CCCCCC(=O)Cc1cc(O)c(O)c2c1C(=O)Oc1cc(O)c(C(=O)O)c(CCCCC)c1O2	74.8*	28.6	107.7*
COc1ccc(OC)c(NC(=O)Cn2cc(C(=O)C3CCCCC3)c3ccccc32)c1	nt	51.5	13.6
COc1ccc(-c2cc(C(F)(F)F)n3nc(C(=O)N(C)Cc4cnn(C)c4C)cc3n2)cc1OC	nt	-43.2	19.9
COc1cc(CC2COC(=O)C2(O)Cc2ccc(O)c(OC)c2)ccc1O (centres undefined)	-28.0	90.8*	54.3
COc1ccc(NC(=O)Nc2ccc3c(c2)CC(=O)N([C@@H](C)CO)C[C@H](C)[C@@H](CN(C)S(=O)(=O)c2ccc(Cl)cc2)O3)cc1	74.1*	9.1	28.9
SMILES	Shh pathway inh	MITF inh	NOMO-1 viab
C[C@H](CO)N1C[C@H](C)[C@H](CN(C)Cc2ccc(Cl)c(Cl)c2)Oc2ccc(NC(=O)Cc3cn(C)c4ccccc34)cc2C1=O	-20.9	38.5	107.7*
CC(OC(=O)c1cccc(O)c1)C(=O)O (centres undefined)	-21.2	-2.6	-6.7
O=C1c2ccccc2C(=O)N1CN(C(=O)C(F)(F)F)c1ccc(Cl)cc1	2.4	-0.3	6.0
O=C(/C=C/c1ccccc1)Oc1ccccc1	nt	8.3	47.8
C[C@H](CO)N1C[C@H](C)[C@H](CN(C)C(=O)NC2CCCCC2)Oc2c(NS(=O)(=O)c3cccs3)cccc2C1=O	67.8*	15.2	57.5
C[C@@H]1CN([C@@H](C)CO)C(=O)c2cc(NC(=O)Cc3cn(C)c4ccccc34)ccc2O[C@H]1CN(C)C(=O)Nc1cccc2ccccc12	-2.7	11.0	18.4
C[C@H]1CN([C@@H](C)CO)C(=O)c2cc(NC(=O)NC3CCCCC3)ccc2O[C@@H]1CN(C)Cc1ccc2c(c1)OCO2	-7.8	-6.1	25.7
C[C@@H]1CN([C@@H](C)CO)C(=O)c2cc(NC(=O)Nc3ccc(C(F)(F)F)cc3)ccc2O[C@H]1CN(C)Cc1ccc(C(=O)Nc2ccccc2N)cc1	nt	4.6	11.2
CCN(CC(=O)Nc1cccc2ccccc12)S(=O)(=O)c1ccc2ccccc2c1	nt	-7.8	-5.4
C[C@H](CO)N1C[C@H](C)[C@@H](CN(C)Cc2ccccc2)Oc2ccc(NC(=O)Nc3ccc(C(F)(F)F)cc3)cc2C1=O	30.4	-0.9	121.6*
O=C(Nc1ccccc1Cl)c1cc2ccccc2cc1O	nt	35.9	131.6*
Cc1ccc(S(=O)(=O)Nc2cccc3c2O[C@@H](CN(C)Cc2ccc(Oc4ccccc4)cc2)[C@@H](C)CN([C@H](C)CO)C3=O)cc1	36.2	47.9	85.7*
C[C@@H]1CCCCO[C@H](CN(C)Cc2ccc(Cl)c(Cl)c2)[C@@H](C)CN([C@H](C)CO)C(=O)c2cc(N(C)C)ccc2O1	26.3	24.4	86.7*
c1ccc(-c2nsc(N3CCOCC3)n2)cc1	-185.5	20.3	-0.6
C[C@H]1CN([C@@H](C)CO)C(=O)Cc2cc(NC(=O)Cc3cn(C)c4ccccc34)ccc2O[C@H]1CN(C)Cc1ccc(Oc2ccccc2)cc1	-25.0	30.3	?
COc1cc2ncnc(Nc3ccc(OCc4ccccc4)cc3)c2cc1OC	19.0	-8.0	19.1
COc1ccc(S(=O)(=O)N(C)C[C@H]2Oc3ccc(NC(=O)Nc4ccc(F)cc4)cc3CC(=O)N([C@@H](C)CO)C[C@@H]2C)cc1	-49.7	-2.3	-14.5
C[C@@H]1CCCCO[C@@H](CN(C)Cc2ccc(C(F)(F)F)cc2)[C@@H](C)CN([C@H](C)CO)C(=O)c2cc(NC(=O)c3ccccc3)ccc2O1	nt	34.6	93.0*
O=C(CSc1nnc(-c2ccccc2O)n1-c1ccccc1)Nc1ccccc1Cl	nt	21.4	-11.1
C[C@H]1CN([C@@H](C)CO)C(=O)c2cccc(NC(=O)Nc3ccccc3)c2O[C@@H]1CN(C)CC1CCCCC1	-8.2	24.1	89.9*
COc1cccc2c1C(c1ccc3c(c1O)C(=O)CC(C)C3O)OC2=O (centres undefined)	1.3	-7.4	5.4
C[C@H]1CN([C@@H](C)CO)C(=O)c2cccc(NC(=O)Nc3ccc4c(c3)OCO4)c2O[C@@H]1CN(C)Cc1ccccc1	-7.3	-27.1	55.3
O=C(CSc1nc(O)cc(=O)[nH]1)Nc1ccccc1	nt	4.8	8.4
